# High-throughput results from PubChem.
# A selection: hits, their analogues and other compounds. The true share with any hit is near 3.7%.
# HTT cytoprotect – protects HTT-Q103 PC12 cells, measured by ATP | AID 1471 | Potency, µM (series often up to 56.4 µM), for inactives: cytoprotection (ATP increase), hits mostly activators | hit rate 0.14% among 230,000 | PC12 HTT-Q103 induced, cytoprotection, ATP luminescence, 40 h; further: % of control where 0% means no effect; nearly all actives have a fitted effect of over 45% in size
#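 Compounds were screened for protection of PC12 cells against cell death after tebufenozide induction (100 nM final) of mutant Huntingtin exon 1 (Q103) fused to GFP.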
# Tau FP inhib – blocks human tau fibril formation measured by polarization. K18 P301L tau heparin fibrillization, Alexa594 FP, 6 h. Potency, µM (series often up to 57.7 µM), for the others: top-dose activity, negative = inhibition, most hits filed as inhibitors. hit rate 0.39% among 280,000. P10636; further: on the % scale 0 is the no-effect control and ±100 the full control effect; nearly all actives have a fitted effect of over 55% in size
# Target sequence (P10636 561-689 P618L limits assumed): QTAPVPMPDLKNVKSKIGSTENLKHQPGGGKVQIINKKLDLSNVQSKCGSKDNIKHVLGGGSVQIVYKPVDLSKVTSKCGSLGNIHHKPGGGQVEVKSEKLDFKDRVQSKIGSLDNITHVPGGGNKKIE
#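 Quantitative HTS format: compounds meet 15 uM recombinant K18 P301L tau and Alexa 594-tau tracer in 100 mM sodium acetate pH 7; 20 uM heparin triggers fibrillization at 37 C over 6 hr; FP gives the signal.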
# Tau ThT inhib – inhibitors of human tau fibril formation, thioflavin T binding; hit rate 2.1% among 270,000; Potency, µM (series often up to 57.4 µM), for the others: at the top dose activity, negative = inhibition, most hits filed as inhibitors; recombinant tau K18 P301L, heparin-induced fibrillization, ThT fluorescence; P10636; AID 1460; further: on the % scale 0 is the no-effect control and ±100 the full control effect; nearly all actives have a fitted effect of over 55% in size
#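 Recombinant human tau K18 fragment […] carrying P301L, 15 uM unlabeled plus 0.24 uM Alexa 594-labeled, was fibrillized with 20 uM heparin in 100 mM sodium acetate pH 7 for 6 hr at 37 C; 30 uM ThT fluorescence read after 1 hr.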
# HttQ103 aggreg – reduces HttQ103-GFP aggregates in PC12 cells | PC12 HttQ103-GFP aggregates, Acumen cytometry, 40 h | Potency, µM (titrated, usually from 46.1 µM), for the others: top-dose activity change, negative = inhibition, actives largely listed as inhibitors | hit rate 1.1% among 220,000 | AID 1688; further: on the % scale 0 is the no-effect control and ±100 the full control effect; nearly all actives have a fitted effect of over 60% in size
#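 Inducible Q103 Huntingtin exon 1–GFP PC12 line, 1500 cells/well in phenol red free DMEM with 5% equine and 5% calf serum. Tebufenozide 100 nM induced expression; compounds titrated; aggregates quantified by cytometry.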
# Tau fluor cs – counter-screen for tau fibril formation inhibitors; tau K18 P301L (four-repeat tau fragment) Alexa594 fluorescence, heparin fibrillization; Potency, µM (titrated, usually from 57.7 µM), for inactives: at the top dose activity change, negative = decrease; hit rate 0.93% among 280,000; AID 1463; further: on the % scale 0 is the no-effect control and ±100 the full control effect; nearly all actives have a fitted effect of over 55% in size
#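 Human K18 P301L tau (15 uM unlabeled plus 0.24 uM Alexa 594-labeled, final) in 100 mM sodium acetate pH 7 was mixed with compound and 20 uM heparin and incubated 6 hr at 37 C.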
# Numbers without * were called inactive; u = inconclusive; x = no result given; [ ] = dose if it differs, or a comment. The call rests on the fitted dose curve; in most records, active means well fitted curve in the direction sought with a large enough effect; inconclusive means small, poorly fitted or top-dose-only effect, or another doubt; inactive means no such curve, though single readings can be large; an effect the other way counts as inactive or inconclusive. Potency means the concentration at half of the fitted maximal effect.
SMILES,HTT cytoprotect,Tau FP inhib,Tau ThT inhib,HttQ103 aggreg,Tau fluor cs
CCOC(=O)c1c(NC(C)=O)c2c3c(sc2n1Cc1cccc(Cl)c1)CCCC3,x,0.7%,-0.6%,x,1.0%
COc1ccc(N2CCn3c2nc2c3c(=O)n(CCc3ccccc3)c(=O)n2C)c(OC)c1,-9.2%,5.0%,u,10.8%,-11.2%
O=C(Nc1cnn(Cc2c(Cl)cccc2Cl)c1)c1ccc([N+](=O)[O-])cc1,-4.9%,u,-20.2%,10.9%,25.1µM*[quencher]
Cc1ccc(S(=O)(=O)OC[C@@H]2CN3[C@H](c4ccc(Br)cc4)[C@H](C)CC[C@H]3C(=O)O2)cc1,-55.5%[10 µM],u,-26.1%[11.5 µM],x,u
CCCCN(CCCC)S(=O)(=O)c1ccc(C(=O)Nc2nnc(COC)o2)cc1,-80.6%,0.9%,-5.5%,11.2µM*,-6.1%
CCOC(=O)c1c(NC(=O)CSc2nc3cc(Cl)ccc3c(=O)n2Cc2ccco2)sc(C(=O)N(C)C)c1C,-30.5%[10 µM],1.6%,-1.7%,7.08µM*,3.5%
COc1cccc(N2CC(NC(=O)COc3ccc4ccccc4c3)CC2=O)c1 (stereo unspecified),x,-3.2%,u,x,-17.1%
O=C(O)[C@@H]1[C@@H]2O[C@H]([C@@H](Br)[C@H]2Br)[C@H]1C(=O)O,-18.1%[10 µM],x,x,x,x
N#CC(C#N)=C1C=C2C=C(N3CCCCCC3)CCC2CC1 (stereo unspecified),-0.6%[10 µM],7.6%,u,0.708µM*,-30.0%
COc1cccc(/C=N/NC(=O)c2cc3cc([N+](=O)[O-])ccc3s2)c1O,x,11.0%,2.24µM*,u,u
CCOC(=O)CN1C(=O)S/C(=C/c2cccc([N+](=O)[O-])c2O)C1=O,3.2%,3.7%,12.6µM*,-22.0%,-23.3%
CC1=C(CC(=O)c2ccc(Cl)cc2)C(=O)c2ccccc2C1=O,-152.1%,u,u,3.55µM*,u
CCCn1c2ccccc2c2cnn(CC(=O)Nc3ccccc3OC)c(=O)c21,x,-5.9%,-1.2%,x,-10.4%
COc1cccc(CC(=O)N2CCc3nc(-c4ccccc4)c4c(c3C2)CO[C@@H](C)C4)c1,-13.7%[10 µM],1.0%[11.6 µM],-9.0%[11.5 µM],x,-11.4%[11.6 µM]
CCOC(=O)/C(=N\Nc1ccc(Cl)cc1)c1csc(Nc2ccccc2)n1,-5.1%,u,u,u,4.47µM*[quencher]
CC(NCC(O)COc1ccc(S(=O)(=O)N2CCOCC2)cc1)c1ccccc1 (stereo unspecified),2.24µM*,4.1%,-1.9%,-2.5%,-3.1%
COC(=O)[C@H](Cc1ccccc1)NC(=O)O[C@@H]1C(=O)c2cc(OC)ccc2O[C@H]1c1cccc(OC)c1,-0.5%,-3.0%,-9.9%,x,-14.4%
Cc1nc(NC(=O)c2ccc(Cl)cc2)sc1-c1csc(Nc2cccc(F)c2)n1,-56.2%,u,7.08µM*,-12.0%,12.6µM*[quencher]
Nc1ccc(CCNc2ncnc3c2ncn3[C@@H]2O[C@@H](CO)[C@H](O)[C@@H]2O)cc1,6.8%[1.9 µM],x,x,x,x
CC(C)c1ccc(OCC(=O)N(Cc2cccs2)C2CCS(=O)(=O)C2)cc1 (stereo unspecified),x,-0.9%,-3.6%,x,-6.3%
O=c1/c(=C\c2cccnc2)sc2nc3ccccc3n12,-1.7%,4.6%,u,-7.0%,6.6%
O=C1c2ccccc2-c2onc3ccc(NCCCn4ccnc4)c1c23,-14.9%,20µM*,11.2µM*,-13.8%,u
COC(=O)C/C=C\[C@@H](C)[C@@H](CO)NS(=O)(=O)c1ccc(C)cc1,u,-4.8%[11.6 µM],-3.7%[11.5 µM],x,-1.4%[11.6 µM]
CCOC(=O)c1c(-c2ccccc2)csc1NC(=O)c1cc(-c2cccc(OC)c2)on1,x,u,31.6µM*,x,-17.4%
O=C(Nc1cc(Cl)ccc1O)c1snnc1-c1ccccc1,-67.0%,16.4%,-7.1%,15.8µM*,u
SMILES,HTT cytoprotect,Tau FP inhib,Tau ThT inhib,HttQ103 aggreg,Tau fluor cs
Cc1ccc2occ(CC(=O)Nc3ccc(S(N)(=O)=O)cc3)c2c1,x,-6.2%,-2.4%,x,-6.2%
Cc1c(/C=N/NC(=O)CNc2ccccc2)c2ccccn2c1C(=O)c1ccncc1,34.6%[10 µM],u,14.1µM*,-24.2%,u
Cc1ccc(-c2cc(-c3ccccc3Cl)c(C#N)c(N)n2)o1,-18.0%,-9.0%,31.6µM*,0.8%,-27.5%
CNc1ccc(Br)cc(C(=O)/C=C/c2cccc(Cl)c2Cl)c1=O,0.9%[10 µM],u,7.08µM*,1.4%[9.22 µM],u
CCOc1ccccc1C(=O)N1c2ccccc2Sc2ccccc21,u,6.8%,u,15.8µM*,-17.7%
CCCCC(CC)COCC1CO1 (stereo unspecified),4.1%,x,x,x,x
CCc1ccc(S(=O)(=O)c2nnn3c2nc(Nc2ccc(F)cc2)c2cc(Cl)ccc23)cc1,x,14.1µM*,-0.6%,x,u
COc1cc(NC(=O)Cn2c(=O)n(Cc3ccccc3Cl)c(=O)c3cc(OC)c(OC)cc32)cc(OC)c1,x,u,15.9%,x,-8.8%
Cc1ccc(S(=O)(=O)C2C(=O)N(C)C3(C)CC2c2ccccc2O3)cc1C (stereo unspecified),3.98µM*,-2.3%,-2.3%,u,-3.5%
O=C(NNC(=S)Nc1cccc(Cl)c1)c1ccccc1OC(F)F,x,15.1%,u,11.2µM*,-17.2%
CCN=c1scc(-c2ccc3c(c2)NC(=O)CO3)n1N=C1CCCC1,-42.7%,3.9%,u,11.2µM*,u
C=C1C(=O)[C@]23[C@H](O)[C@H]1CC[C@H]2[C@@]12COC3(O)[C@H](O)[C@@H]1C(C)(C)CC[C@@H]2O,x,-7.0%,-20.2%,x,-0.6%
C=CCN1c2ccccc2[C@]23C[C@@H](C(=O)OC)N(S(=O)(=O)c4ccc5c(c4)OCCN5C)C2=NC(C(=O)OC)=C(C(=O)OC)[C@H]13,-23.0%[10 µM],-0.7%[11.6 µM],1.0%[11.5 µM],x,-8.5%[11.6 µM]
Cc1ccc(C(=O)CSc2nc(C)cc(C)c2C(=O)Nc2cccc(C)c2)cc1,x,4.5%,-5.5%,x,-13.0%
CC(C)CNc1nc2ncnc(N)c2[nH]1,7.5%[10 µM],x,x,x,x
COc1ccc2c(c1)[nH]c1c(N3CCN(Cc4ccc5c(c4)OCO5)CC3)ncnc12,-99.7%,4.4%,u,8.91µM*,15.8µM*[quencher]
COC(=O)Cc1ccc(NC(=S)NCCSc2ccc(Cl)cc2)cc1,8.1%[10 µM],u,-14.0%,2.8%[9.22 µM],7.94µM*[quencher]
Clc1ccc(C(c2ccccc2)c2c[nH]c3ccccc23)s1 (stereo unspecified),x,-3.2%,5.0%,x,6.4%
COc1ccccc1CNC(=S)Nc1ccc2nc(N3CCN(C)CC3)cc(C)c2c1,-108.8%,u,u,u,20µM*[quencher]
CC(=O)O[C@@]12CO[C@@H]1C[C@H](O)[C@@]1(C)C(=O)[C@H](O)C3=C(C)[C@@H](OC(=O)C(O)[C@@H](NC(=O)OC(C)(C)C)c4ccccc4)C[C@@](O)([C@@H](OC(=O)c4ccccc4)[C@H]21)C3(C)C (stereo partly specified),-58.8%,x,x,0.7%,x
CC(C)(C)OC=O,2.5%,x,x,x,x
CC(=O)Nc1nonc1NC(C)=O,3.3%[10 µM],4.2%,1.3%,19.2%,10.2%
C/C=C(/CC[C@@H](C)[C@H]1CCC2C3=CC[C@H]4[C@H](C)[C@@H](O)CC[C@]4(C)C3CC[C@@]21C)C(C)C (stereo partly specified),-30.6%,1.5%,-19.8%,x,0.5%
